The values below come from PubChem BioAssay (NCI).

Each structure is given as a SMILES string. About 83,000 compounds went through this panel and 20% of them were active in at least one assay; those are over-represented in the sample as a whole.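 How to read the values: 0–100, growth inhibition (40 = 60% inhibited); 0, no net growth; -100 to 0, cell death (-40 = 40% of starting cells died; -100 = all dead).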 Values without a mark were called inactive. Active and inactive are the calls of the source. How the source made its calls: active means growth percent below 10; inactive means the rest.

Some test systems named below: HCT-15 colon; HT29 colon; SNB-75 CNS; SNB-19 CNS; U251 CNS; PC-3 prostate; SK-MEL-5 melanoma; UACC-62 melanoma; LOX IMVI melanoma; SK-MEL-28 melanoma; SK-MEL-2 melanoma; EKVX NSCLC; SN12C renal; UO-31 renal; TK-10 renal; ACHN renal; CAKI-1 renal; A498 renal; CCRF-CEM leukemia; MOLT-4 leukemia.
Common to all, as to assay: NCI-60 one-dose screen, 48 h (100 = growth as untreated, 0 = no growth, -100 = all killed)
Settings in all cases: 10 µM unless noted

Take `O=C1CCC(C(=O)N/N=C/c2cc(F)ccc2F)N1` (stereo not given): the growth in the test on HCT-15 colon was 98.6%; with HT29 colon, 106%; in the test on SNB-75 CNS, 80.7%; with SNB-19 CNS, 98.9%; in the test with U251 CNS, 98%; in the test with PC-3 prostate it was 95.8%. For the same compound, the growth with SK-MEL-5 melanoma is 100%; in the test on UACC-62 melanoma, 98.1%; in the test on LOX IMVI melanoma it was 95.1%; with SK-MEL-28 melanoma, 108%; with SK-MEL-2 melanoma it was 97.8%; in the test with EKVX NSCLC, 100%. In addition, the growth with SN12C renal is 96.6%; in the test with UO-31 renal, 92.4%; with TK-10 renal it was 104%; in the test on ACHN renal, 100%; in the test with CAKI-1 renal, 98%; in the test on A498 renal, 106%. Moreover, the growth is 103% in the test on CCRF-CEM leukemia and 101% in the test with MOLT-4 leukemia.

Turning to `CCOC(=O)c1c(C)nc2ccccc2c1/C=C/c1ccc(F)cc1`, the growth in the test with HCT-15 colon was 68.1%; with HT29 colon it was 75.5%; in the test on SNB-75 CNS, 86.5%; in the test on SNB-19 CNS it was 76.9%; in the test with U251 CNS, 75.5%; with PC-3 prostate, 67.3%. Further, the growth was 16.7% in the test with SK-MEL-5 melanoma; 49.7% in the test with UACC-62 melanoma; 74.1% in the test with LOX IMVI melanoma; 101% in the test with SK-MEL-28 melanoma; 75.2% in the test on SK-MEL-2 melanoma; 60.3% with EKVX NSCLC. Besides, the growth is 77.1% in the test with SN12C renal; 62.8% in the test on UO-31 renal; 82.3% with TK-10 renal; 75.5% in the test on ACHN renal; 67.7% in the test with CAKI-1 renal; 75.4% with A498 renal. The growth in the test with CCRF-CEM leukemia was 67.8%; with MOLT-4 leukemia it was 42.8%.

For `C=C1C(=O)O[C@H]2[C@H]1CC/C(COC(=O)NCc1ccc(Cn3c(=O)sn(-c4ccccc4)c3=O)cc1)=C\CC[C@@]1(C)O[C@@H]21`, the growth was 32.4% in the test with HCT-15 colon; 20.1% in the test on HT29 colon; 9.33% (active) with SNB-75 CNS; 92.4% in the test with SNB-19 CNS; 40.4% in the test on U251 CNS; 64% in the test with PC-3 prostate. Besides, the growth was 95.1% in the test with SK-MEL-5 melanoma; 48.2% in the test with UACC-62 melanoma; 6.38% (active) in the test with LOX IMVI melanoma; 47% with SK-MEL-28 melanoma; 49.6% with SK-MEL-2 melanoma; 77.1% in the test on EKVX NSCLC. For the same compound, the growth in the test on SN12C renal was 33.9%; in the test with UO-31 renal, 66.6%; in the test with TK-10 renal it was 4.49% (active); in the test on ACHN renal, 29.6%; with CAKI-1 renal it was 15.6%; in the test on A498 renal, 127%. Also, the growth in the test on CCRF-CEM leukemia was -9.16% (active); with MOLT-4 leukemia, -5.87% (active).

With `CS(=O)/C(C#N)=C\C=C\c1cccc(Cl)c1` (stereo not given), the growth in the test with HCT-15 colon was -6.41% (active); in the test on HT29 colon, 8.51% (active); in the test with SNB-75 CNS, 22.5%; in the test with SNB-19 CNS, 27.2%; in the test on U251 CNS, 17.3%; with PC-3 prostate, 30.6%. The growth in the test with SK-MEL-5 melanoma is 32.3%; with UACC-62 melanoma it was 0.315% (active); with LOX IMVI melanoma, -53.2% (active); with SK-MEL-28 melanoma, 24.8%; with SK-MEL-2 melanoma, 31.9%; with EKVX NSCLC, 38.9%. For the same compound, the growth with SN12C renal is 19.9%; with UO-31 renal, 21.4%; with TK-10 renal, 35%; in the test on ACHN renal, 3.18% (active); in the test with CAKI-1 renal, 20.5%; with A498 renal, 12.1%. In addition, the growth in the test with CCRF-CEM leukemia is 2.45% (active); with MOLT-4 leukemia, 7.07% (active).

Turning to `COc1cc2ncnc(Nc3ccc(F)c(Cl)c3)c2cc1OCC(=O)N1CCOCC1`, the growth is 96.6% in the test on HCT-15 colon; 91.8% in the test on HT29 colon; 102% in the test with SNB-75 CNS; 86% in the test on SNB-19 CNS; 102% in the test on U251 CNS; 94.3% in the test on PC-3 prostate. In addition, the growth with SK-MEL-5 melanoma is 98.4%; in the test with UACC-62 melanoma it was 86.6%; in the test on LOX IMVI melanoma it was 97.8%; with SK-MEL-28 melanoma, 106%; in the test with SK-MEL-2 melanoma, 87.1%; in the test on EKVX NSCLC, 63.3%. Also, the growth in the test on SN12C renal was 80.3%; in the test with UO-31 renal, 52.4%; with TK-10 renal, 20.8%; in the test with ACHN renal, 31.9%; in the test on CAKI-1 renal, 48.4%; with A498 renal it was 66.2%. Besides, the growth in the test with CCRF-CEM leukemia is 91.6%; in the test with MOLT-4 leukemia, 91.5%.

`COc1ccc2c(c1)c(-c1nc(-c3ccc4ccccc4c3)cs1)cn2C`: the growth was 73% in the test with HCT-15 colon; 51.3% in the test with HT29 colon; 109% in the test with SNB-75 CNS; 99.8% in the test with SNB-19 CNS; 91% in the test on U251 CNS; 87.1% in the test with PC-3 prostate. For the same compound, the growth was 94.5% with SK-MEL-5 melanoma; 91.3% in the test with UACC-62 melanoma; 86% in the test on LOX IMVI melanoma; 89.6% in the test on SK-MEL-28 melanoma; 108% in the test with SK-MEL-2 melanoma; 85.8% with EKVX NSCLC. For the same compound, the growth with SN12C renal is 93.6%; in the test with UO-31 renal, 70.6%; in the test on TK-10 renal, 102%; in the test with ACHN renal, 87.4%; with CAKI-1 renal, 83.6%; in the test on A498 renal it was 86.8%. Further, the growth is 88.7% in the test with CCRF-CEM leukemia and 84% in the test on MOLT-4 leukemia.

As for `CC1=C2CC/C(C)=C/CC[C@]3(C)O[C@H]3CC/C(C)=C/[C@H]2OC1`, the growth in the test with HCT-15 colon was 97.9%; with HT29 colon it was 94.7%; with SNB-75 CNS, 86.6%; in the test on SNB-19 CNS, 98.5%; in the test with U251 CNS, 94.7%; in the test with PC-3 prostate it was 87.5%. The growth in the test on SK-MEL-5 melanoma was 108%; in the test with UACC-62 melanoma it was 92.1%; in the test on LOX IMVI melanoma, 101%; with SK-MEL-28 melanoma, 96.5%; with SK-MEL-2 melanoma, 92.6%; in the test with EKVX NSCLC it was 103%. Moreover, the growth in the test on SN12C renal is 95.5%; in the test on UO-31 renal, 84.7%; in the test with TK-10 renal, 100%; in the test on ACHN renal, 90.9%; in the test on CAKI-1 renal, 87%; in the test on A498 renal, 97%. Moreover, the growth is 84.9% with CCRF-CEM leukemia and 86.5% in the test on MOLT-4 leukemia.
